# In PubChem BioAssay (NCATS):
# Results filed as inconclusive are left out. Values without a mark were called inactive. Calls come from the whole dose curve; as a rule, active = well fitted inhibition curve with a large enough effect; inconclusive = small, poorly fitted or top-dose-only effect; inactive = flat fitted curve, though single readings scatter.
# Experiment: Drug repurposing screens with cells derived from glioblastoma tumor samples (AID 1345199); note: nearly all actives have a fitted effect of over 40% in size
# Conditions: GBM patient neurospheres viability, ATP luminescence, 48 h; at 46 µM (top of the series); tumour line A
# In short: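 Primary testing used CD133+ neurospheres from four GBM patients, seven concentrations, 48 h exposure and ATP-based viability; confirmation added three slower-growing patient lines.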
# % is set by controls: 0 for no effect and ±100 for the full control effect.
row,Structure (SMILES),"activity, negative = cell killing [%]"
1,CC1(C)[C@H](C(=O)O)N2C(=O)C[C@H]2S1(=O)=O,-4.41
2,O=C(O)CCn1c2c(c3ccccc31)C[C@H](NS(=O)(=O)c1ccc(F)cc1)CC2,-16.4
3,CCOCC(O)COc1ccc(NC(=O)CC[S+](C)C)cc1 (centres undefined),-26.7
4,Cc1cc(NS(=O)(=O)c2ccc(N)cc2)no1,-6.57
5,Cn1nnc2c(C(N)=O)ncn2c1=O,-21.4
6,OC(Cn1cncn1)(Cn1cncn1)c1ccc(F)cc1F,-17.5
7,CC1=NN(c2ccccc2)C(=O)C1,-29.7
8,C[C@@H]1CN(c2c(F)c(N)c3c(=O)c(C(=O)O)cn(C4CC4)c3c2F)C[C@H](C)N1,-8
9,Cc1ncc([N+](=O)[O-])n1CCO,-19.2
10,CN1CCN(c2c(F)cc3c(=O)c(C(=O)O)cn4c3c2OCN4C)CC1,-24
11,CN(CCOc1ccc(CC2SC(=O)NC2=O)cc1)c1ccccn1 (centres undefined),-36.2
12,Cc1nnc(NS(=O)(=O)c2ccc(N)cc2)s1,7.16
13,Cc1noc(NS(=O)(=O)c2ccc(N)cc2)c1C,-16.5
14,C#CCN[C@@H]1CCc2ccccc21,-26
15,CCCN[C@H]1CCc2nc(N)sc2C1,-26.8
16,CC[C@H](NC(C)C)[C@H](O)c1ccc(O)c2[nH]c(=O)ccc12,-27
17,O=C(O)c1cc(=O)[nH]c(=O)[nH]1,-24.7
18,NCCCC(O)(P(=O)(O)O)P(=O)(O)O,-6.09
19,COc1nc(N)nc2c1ncn2[C@@H]1O[C@H](CO)[C@@H](O)[C@@H]1O,-10
